Laboratory results taken from the supplement of paper PMC13380429.
A number with no mark means an inactive call.

Test system: Vero E6 infected with SARS-CoV-2
Experiment: inhibition of SARS-CoV-2 cytopathic effect; higher = more antiviral protection, active = above 15
Conditions: 48 h

COc1cc2c(cc1F)C(c1ccccc1Cl)=Nc1c(n[nH]c1C)N2
inhibition of SARS-CoV-2 cytopathic effect (1 nM): 1.86% | inhibition of SARS-CoV-2 cytopathic effect (8.33 nM): 1.62% | inhibition of SARS-CoV-2 cytopathic effect (100 nM): -1.34% | inhibition of SARS-CoV-2 cytopathic effect (833.33 nM): 2.98% | inhibition of SARS-CoV-2 cytopathic effect (10000 nM): 2.4%

O=C1C(O)=C([C@H]2CC[C@H](c3ccc(Cl)cc3)CC2)C(=O)c2ccccc21 [atovaquone]
inhibition of SARS-CoV-2 cytopathic effect (1 nM): 0.09% | inhibition of SARS-CoV-2 cytopathic effect (8.33 nM): -1.67% | inhibition of SARS-CoV-2 cytopathic effect (100 nM): -3.09% | inhibition of SARS-CoV-2 cytopathic effect (833.33 nM): -1.77% | inhibition of SARS-CoV-2 cytopathic effect (10000 nM): -9.21%

Cc1c2oc3c(C)ccc(C(=O)N[C@@H]4C(=O)N[C@H](C(C)C)C(=O)N5CCC[C@H]5C(=O)N(C)CC(=O)N(C)[C@@H](C(C)C)C(=O)O[C@@H]4C)c3nc-2c(C(=O)N[C@@H]2C(=O)N[C@H](C(C)C)C(=O)N3CCC[C@H]3C(=O)N(C)CC(=O)N(C)[C@@H](C(C)C)C(=O)O[C@@H]2C)c(N)c1=O [dactinomycin]
inhibition of SARS-CoV-2 cytopathic effect (1 nM): -0.42% | inhibition of SARS-CoV-2 cytopathic effect (8.33 nM): 3.96% | inhibition of SARS-CoV-2 cytopathic effect (100 nM): -3.53% | inhibition of SARS-CoV-2 cytopathic effect (833.33 nM): -8.77% | inhibition of SARS-CoV-2 cytopathic effect (10000 nM): -14.8%

O=C(Nc1ccccc1-c1cn2c(CN3CCNCC3)csc2n1)c1cnc2ccccc2n1
inhibition of SARS-CoV-2 cytopathic effect (1 nM): 0.17% | inhibition of SARS-CoV-2 cytopathic effect (8.33 nM): 1.58% | inhibition of SARS-CoV-2 cytopathic effect (100 nM): -0.07% | inhibition of SARS-CoV-2 cytopathic effect (833.33 nM): -3.31% | inhibition of SARS-CoV-2 cytopathic effect (10000 nM): -26.2%

CN(C)C(=O)Oc1ccc[n+](C)c1 [mestinon]
inhibition of SARS-CoV-2 cytopathic effect (1 nM): 4.06% | inhibition of SARS-CoV-2 cytopathic effect (8.33 nM): -0.26% | inhibition of SARS-CoV-2 cytopathic effect (100 nM): 0.13% | inhibition of SARS-CoV-2 cytopathic effect (833.33 nM): -2.1% | inhibition of SARS-CoV-2 cytopathic effect (10000 nM): -1.86%

CC/C(=C(/c1ccc(/C=C/C(=O)O)cc1)c1ccc2[nH]ncc2c1)c1ccc(F)cc1Cl
inhibition of SARS-CoV-2 cytopathic effect (1 nM): 4.17% | inhibition of SARS-CoV-2 cytopathic effect (8.33 nM): -1.18% | inhibition of SARS-CoV-2 cytopathic effect (100 nM): -1.84% | inhibition of SARS-CoV-2 cytopathic effect (833.33 nM): 0.21% | inhibition of SARS-CoV-2 cytopathic effect (10000 nM): -0.85%

[Cl][Ru-]([Cl])([Cl])[Cl].[Na+].c1ccc2[nH]ncc2c1.c1ccc2[nH]ncc2c1
inhibition of SARS-CoV-2 cytopathic effect (1 nM): 2.72% | inhibition of SARS-CoV-2 cytopathic effect (8.33 nM): 0.03% | inhibition of SARS-CoV-2 cytopathic effect (100 nM): 1.2% | inhibition of SARS-CoV-2 cytopathic effect (833.33 nM): 5.02% | inhibition of SARS-CoV-2 cytopathic effect (10000 nM): 18% (active)

COc1cc(C(=S)N2CCOCC2)cc(OC)c1OC [sulmetozine]
inhibition of SARS-CoV-2 cytopathic effect (1 nM): -6.81% | inhibition of SARS-CoV-2 cytopathic effect (8.33 nM): -0.82% | inhibition of SARS-CoV-2 cytopathic effect (100 nM): 1.75% | inhibition of SARS-CoV-2 cytopathic effect (833.33 nM): -0.02% | inhibition of SARS-CoV-2 cytopathic effect (10000 nM): 2.55%

NC[C@H]1O[C@H](O[C@H]2[C@H](O)[C@@H](O[C@H]3O[C@H](CO)[C@@H](O)[C@H](N)[C@H]3O)[C@H](N)C[C@@H]2N)[C@H](N)[C@@H](O)[C@@H]1O [bekanamycin]
inhibition of SARS-CoV-2 cytopathic effect (1 nM): -0.6% | inhibition of SARS-CoV-2 cytopathic effect (8.33 nM): -0.02% | inhibition of SARS-CoV-2 cytopathic effect (100 nM): -0.32% | inhibition of SARS-CoV-2 cytopathic effect (833.33 nM): 0% | inhibition of SARS-CoV-2 cytopathic effect (10000 nM): -1.85%

CC(C)C[C@@H](C=O)NC(=O)[C@H](CC(C)C)NC(=O)[C@H](CC(C)C)NC(=O)OCc1ccccc1
inhibition of SARS-CoV-2 cytopathic effect (1 nM): -0.72% | inhibition of SARS-CoV-2 cytopathic effect (8.33 nM): 0.74% | inhibition of SARS-CoV-2 cytopathic effect (100 nM): 9.43% | inhibition of SARS-CoV-2 cytopathic effect (833.33 nM): 54% (active) | inhibition of SARS-CoV-2 cytopathic effect (10000 nM): 55.5% (active)

O=C(c1cccc(Cl)c1F)N1CCN(Cc2cccc(Nc3nccs3)n2)CC1
inhibition of SARS-CoV-2 cytopathic effect (1 nM): -0.75% | inhibition of SARS-CoV-2 cytopathic effect (8.33 nM): -9.29% | inhibition of SARS-CoV-2 cytopathic effect (100 nM): 0.91% | inhibition of SARS-CoV-2 cytopathic effect (833.33 nM): -4.51% | inhibition of SARS-CoV-2 cytopathic effect (10000 nM): -1.08%

CCc1ccc(/C=C2/SC(=S)NC2=O)cc1
inhibition of SARS-CoV-2 cytopathic effect (1 nM): -2.34% | inhibition of SARS-CoV-2 cytopathic effect (8.33 nM): -6.5% | inhibition of SARS-CoV-2 cytopathic effect (100 nM): -4.03% | inhibition of SARS-CoV-2 cytopathic effect (833.33 nM): 3.21% | inhibition of SARS-CoV-2 cytopathic effect (10000 nM): 1.11%

C[C@]12CC[C@@H]3c4ccc(O)cc4CC[C@H]3[C@@H]1C[C@@H](O)[C@@H]2O [estriol]
inhibition of SARS-CoV-2 cytopathic effect (1 nM): 2.04% | inhibition of SARS-CoV-2 cytopathic effect (8.33 nM): 1.38% | inhibition of SARS-CoV-2 cytopathic effect (100 nM): -1.95% | inhibition of SARS-CoV-2 cytopathic effect (833.33 nM): -1.63% | inhibition of SARS-CoV-2 cytopathic effect (10000 nM): -0.19%

Cc1ccc(O)c(N=Nc2ccccc2)n1
inhibition of SARS-CoV-2 cytopathic effect (1 nM): -2.81% | inhibition of SARS-CoV-2 cytopathic effect (8.33 nM): -4.41% | inhibition of SARS-CoV-2 cytopathic effect (100 nM): -3.53% | inhibition of SARS-CoV-2 cytopathic effect (833.33 nM): 0.01% | inhibition of SARS-CoV-2 cytopathic effect (10000 nM): 3.77%

CC(C)(C)NCC(O)c1cc(Cl)c(N)c(C(F)(F)F)c1 (stereo not given) [mabuterol]
inhibition of SARS-CoV-2 cytopathic effect (1 nM): -0.03% | inhibition of SARS-CoV-2 cytopathic effect (8.33 nM): -0.53% | inhibition of SARS-CoV-2 cytopathic effect (100 nM): 3.86% | inhibition of SARS-CoV-2 cytopathic effect (833.33 nM): -1.18% | inhibition of SARS-CoV-2 cytopathic effect (10000 nM): -0.72%

CCCCOc1ccc(CC(=O)NO)cc1 [bufexamac]
inhibition of SARS-CoV-2 cytopathic effect (1 nM): 0.27% | inhibition of SARS-CoV-2 cytopathic effect (8.33 nM): -0.68% | inhibition of SARS-CoV-2 cytopathic effect (100 nM): 0.49% | inhibition of SARS-CoV-2 cytopathic effect (833.33 nM): 0% | inhibition of SARS-CoV-2 cytopathic effect (10000 nM): 0.42%

C/C(=N\NC(=O)C(NC(=O)c1ccccc1)c1n[nH]c(=O)c2ccccc12)c1cccc(Br)c1 (stereo not given)
inhibition of SARS-CoV-2 cytopathic effect (1 nM): -0.71% | inhibition of SARS-CoV-2 cytopathic effect (8.33 nM): 2.21% | inhibition of SARS-CoV-2 cytopathic effect (100 nM): 0.8% | inhibition of SARS-CoV-2 cytopathic effect (833.33 nM): 3.15% | inhibition of SARS-CoV-2 cytopathic effect (10000 nM): 4.46%
